BCR signal inh: blocks chronic active B-cell receptor signaling. ABC-DLBCL IkBa-CBG/CBR reporter, luminescence ratio, 4 h. Potency, µM (doses to about 46.1 µM), usual class: inhibitors. 340,000 compounds, 0.05% hits; active = well fitted inhibition curve with a large enough effect in the signal ratio, with a control signal flat, not every such curve was filed as active; inconclusive = small, poorly fitted or top-dose-only effect, or effect the other way, or a change in a side signal; the % refers to the signal ratio
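TMD8 ABC-DLBCL cells carrying doxycycline-inducible green luciferase fused to IkappaBalpha plus unfused red luciferase were exposed to compounds (up to 46 uM) for 4 hrs at 37C. Activity came from the overlap-corrected green/red luminescence ratio.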
D1 potentiator: enhances dopamine response at the human D1 receptor; potentiation, % at 10 µM; HEK293 TREx D1 cells, calcium flux, dopamine EC20 potentiation; 360,000 compounds, 0.036% hits; P21728; in the data active = potentiation above about 30%
D1 antag: human D1 dopamine receptor antagonism; P21728; HEK293 TREx D1 cells, calcium flux, dopamine EC80; hits give low values; activity change, negative = inhibition, % at 10 µM; 360,000 compounds, 3.2% hits; AID 504652; in the data active = activity change below about -30%
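Allosteric or orthosteric antagonism assessed as attenuation of the calcium response to EC80 dopamine, added 180 s after compound, in induced HEK293 Trex D1 cells loaded with no-wash calcium dye.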
DRD3 antagonist: antagonists of human D3 dopamine receptor. max response, negative = inhibition, %. 360,000 compounds, 2.5% hits. D3R cells, DiscoveRx beta-arrestin luminescence, antagonist mode; hits give low values; in the data active = max response below about -50%; inconclusive = no clear call, values can overlap the other calls
Target sequence (P35462 whole entry, looked up): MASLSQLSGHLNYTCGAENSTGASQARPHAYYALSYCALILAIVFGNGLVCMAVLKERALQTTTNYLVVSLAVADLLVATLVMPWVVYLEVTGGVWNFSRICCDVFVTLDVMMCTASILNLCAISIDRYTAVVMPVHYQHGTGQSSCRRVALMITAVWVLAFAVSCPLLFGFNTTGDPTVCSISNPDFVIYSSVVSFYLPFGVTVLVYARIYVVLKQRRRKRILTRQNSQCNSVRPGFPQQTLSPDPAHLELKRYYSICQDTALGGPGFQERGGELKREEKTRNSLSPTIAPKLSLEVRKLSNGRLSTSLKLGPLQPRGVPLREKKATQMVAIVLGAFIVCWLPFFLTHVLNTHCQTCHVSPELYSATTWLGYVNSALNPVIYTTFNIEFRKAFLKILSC
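Cells expressing the human receptor were seeded at 1500 cells/well, incubated overnight at 37 degrees C in 5% CO2, then exposed to library compounds with dopamine controls for 90 minutes at 37 degrees C before luminescent detection.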
D1 ag: human D1 receptor agonism; HEK293 T-REx D1 cells, calcium flux, agonist mode; activation, % at 2 µM; 360,000 compounds, 1% hits; P21728; in the data active = activation above about 30%
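Agonism was scored from calcium flux recorded over 180 s (1 read/s) after pintool compound addition, following a 10-cycle baseline. Cells were inducible force-coupled HEK293 TREx D1, plated overnight at 30 C and loaded with no-wash calcium dye.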
DRD3 agonist: D3 dopamine receptor (human) agonism | P35462 | max activation, % | 410,000 compounds, 0.58% hits | AID 652048 | D3R DiscoveRx beta-arrestin cells, luminescence, 90 min; in the data active = max activation above about 30%
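Agonist mode: compounds and dopamine controls were applied to plated cells for 90 min at 37 degrees C after an overnight attachment at 1500 cells/well. Luminescent read-out followed 30 - 60 minutes at room temperature with DiscoveRx detection reagent.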
Large screens that a line does not name were inactive. Hits are enriched below; roughly 6% of the tested compounds scored in any of these assays.

Cc1cc(N)ccc1N1CCCC1	BCR signal inh inconclusive, DRD3 antagonist -55
OCCCCNCc1ccc(OCc2ccccc2)cc1	none
O=C(c1ccc(NC(=S)NCc2ccc(Cl)cc2)cc1)N1CCCCC1	D1 ag 49.5
Cc1cc(C)nc(N2CCC(C(=O)N3CCN(c4cc(Cl)ccc4C)CC3)CC2)n1	DRD3 agonist 65
Cc1ccc(NC(=O)CN(C)S(=O)(=O)c2cccc3nsnc23)cc1	none
CCOC(=O)[C@]12CCCC=C1N(Cc1cccc3ccccc13)C(=O)[C@H](CC(=O)NCCCN1CCCC1=O)C2	none (no result: BCR signal inh, D1 potentiator, D1 antag, D1 ag)
CC(=O)N[C@@H](CCC(N)=O)C(=O)O	none (no result: BCR signal inh, D1 potentiator, D1 antag, DRD3 antagonist, D1 ag)
CCc1cccc(NC(=O)CN(C)S(=O)(=O)c2cnc[nH]2)c1	BCR signal inh inconclusive, DRD3 antagonist -52.3
Cc1ccc(C)c(NC(=O)CCN2CCN(C)CC2)c1	none
COc1ccccc1NC(=O)Cn1c(SCC(=O)N(C)c2ccccc2)nc2ccccc21	none (no result: BCR signal inh, DRD3 antagonist)
COc1cccc(-c2oc3c(c2C#CCCO)C(O)CCC3)c1 (configuration not stated)	DRD3 antagonist inconclusive (no result: BCR signal inh, D1 potentiator, D1 antag, D1 ag)
COCCCNC(=O)c1ccc2c(c1)N(Cc1ccccc1)C(=O)c1ccccc1S2	none (no result: DRD3 antagonist)
Cc1cc(C)cc(NC(=O)CSc2nnc(-c3cc4occc4n3C)n2-c2ccccc2C)c1	none (no result: BCR signal inh, DRD3 antagonist)
Cc1cccc(C(=O)NCCN2CCN(c3ccccc3)CC2)c1	DRD3 antagonist inconclusive
Cc1ccc(Nc2nnc(-c3cc4c(ccc5ccccc54)oc3=O)s2)cc1	none (no result: BCR signal inh, DRD3 antagonist)
O=C(/C=C/c1cn(CC(O)CN2CCOCC2)c2ccccc12)c1cccs1 (configuration not stated)	BCR signal inh inconclusive, D1 antag -81 (no result: DRD3 antagonist, DRD3 agonist)
N=c1ccn2c(n1)OC1C(O)[C@@H](CO)O[C@H]12 (some centres not stated)	none (no result: BCR signal inh, DRD3 antagonist, DRD3 agonist)
Cn1c(=O)c2c(-c3ccccc3)n3c(c2n(C)c1=O)C(c1ccccc1[N+](=O)[O-])Nc1ccccc1-3 (configuration not stated)	none (no result: BCR signal inh, DRD3 antagonist)
C/C(=N\NC(=O)c1ccc(CSc2nncn2C)cc1)c1ccc(Cl)cc1	BCR signal inh inconclusive, D1 antag -32
Cn1cc(-c2csc(C(O)c3ccc(F)cc3)n2)cn1 (configuration not stated)	none (no result: BCR signal inh, D1 potentiator, D1 antag, D1 ag)
c1ccc(CCCCN2C(Nc3ccccc3)=NC[C@@H]2Cc2ccccc2)cc1	D1 ag 45
Cc1ccc(C)c2[nH]c(=O)c(CN(CCN3CCCC3)C(=O)Nc3ccc(F)cc3)cc12	BCR signal inh inconclusive, D1 antag -36.2
C[C@H](CO)N1C[C@H](C)[C@H](CN(C)S(=O)(=O)c2ccc(F)cc2)Oc2ncc(Br)cc2C1=O	none (no result: BCR signal inh, D1 potentiator, D1 antag, D1 ag)
CCC(C)CN1C(=O)CN(S(C)(=O)=O)CC1(C)C(=O)NCc1ccccc1 (configuration not stated)	none (no result: BCR signal inh, D1 potentiator, D1 antag, D1 ag)
C[C@@H](c1ccccc1)N1C[C@H](COCc2ccccc2)Oc2cc(N3CCC[C@@H]3CO)ccc2S1(=O)=O	none (no result: BCR signal inh, D1 potentiator, D1 antag, D1 ag)
CCC(O)(CC)C(=O)N/N=C/c1cc(Br)cc(Br)c1O	BCR signal inh inconclusive, DRD3 antagonist -66.0
O=C(Nc1ccccc1C(=O)O)c1ccccc1	BCR signal inh inconclusive
COC(=O)C1(C)CCCC2(C)c3cc(OC)ccc3C(=O)C(Br)C12 (configuration not stated)	none (no result: BCR signal inh, D1 potentiator, D1 antag, D1 ag)
CN1CCN(NC(=O)NC2CCCCC2)CC1	D1 antag -39.0
CC(=O)OCC(=O)[C@@]12OC(C)(C)O[C@@H]1C[C@H]1[C@@H]3C[C@H](F)C4=CC(=O)C=C[C@]4(C)[C@@]3(F)[C@@H](O)C[C@@]12C	BCR signal inh inconclusive, D1 antag -35
OC(COc1ccccc1)CN1CCN(CC(O)COc2ccccc2)CC1 (configuration not stated)	none
C=CCNC(=O)C1CC1(c1cccc(C)c1)c1cccc(C)c1 (configuration not stated)	none (no result: BCR signal inh, D1 potentiator, D1 antag, D1 ag)
COc1cccc(OC)c1OCC(O)CN1CCN(c2ccc(F)cc2)CC1 (configuration not stated)	DRD3 antagonist -77.1
CN1CCN(c2ccc(NC(=O)COc3ccc4ccccc4c3)cc2)CC1	D1 antag -39
CC(C)CCNC(=O)C1CCN(Cc2cccc(OCc3ccccc3)c2)CC1	D1 ag 41.8
COC(=O)CCn1nc(-c2ccc(C)cc2)c2ccccc2c1=O	none
Oc1[nH]c2ccccc2c1N=NC(=S)NCCc1ccccc1	BCR signal inh inconclusive, D1 antag -30.3
Cc1cccc(N2C(=O)C(CC(=O)Nc3ccc(F)cc3)N(C3CCCC3)C2=O)c1 (configuration not stated)	none (no result: BCR signal inh, DRD3 antagonist)
Cc1ccsc1/C=C/C1=Cc2c(sc(NC(=O)CSc3n[nH]c(N)n3)c2C#N)C(C)(C)C1	D1 potentiator 98, D1 ag 33
O=c1c2ccccc2sn1-c1ccccc1	BCR signal inh inconclusive, DRD3 antagonist -98
CCN(CC)c1cc2c(c3c1ccn3C)C1CCC2C1 (configuration not stated)	DRD3 antagonist -61.3 (no result: BCR signal inh, D1 potentiator, D1 antag, D1 ag)
CCn1cc(Cl)c(C(=O)Nc2nccs2)n1	BCR signal inh inconclusive
CC1(C(=O)Nc2ccc(F)c(Cl)c2)Cc2c(-c3ccc(C(N)=O)cc3)ccnc2O1 (configuration not stated)	none (no result: BCR signal inh, D1 potentiator, D1 antag, D1 ag)
NS(=O)(=O)c1cccc(NC(=O)CSc2nnnn2-c2ccccc2)c1	none
Nc1ccc(-c2nc3ncccc3o2)cc1	D1 antag -34
O=c1c2ccccc2sn1-c1ccccc1F	DRD3 antagonist inconclusive (no result: BCR signal inh, D1 potentiator, D1 antag, D1 ag)
Cc1cc(C)cc(OCC(=O)N2N=C(C(F)(F)F)CC2(O)C(C)(C)C)c1 (configuration not stated)	D1 ag 34.2
CN(C)S(=O)(=O)c1cccc(NC(=O)CSc2ncnc3ccccc23)c1	BCR signal inh inconclusive, DRD3 agonist 65
CC1=C(C(=O)N2CCOCC2)CC(CC(=O)NCCCCc2ccccc2)C(=O)N1Cc1ccc(F)cc1 (configuration not stated)	none (no result: BCR signal inh, D1 potentiator, D1 antag, D1 ag)
O=C(Nc1cccc(-n2cccn2)c1)C1CCCN(Cc2cc3ccccc3[nH]2)C1 (configuration not stated)	BCR signal inh inconclusive
COc1ccccc1N1CCN(CC(O)COc2ccc(C)cc2C(C)(C)C)CC1 (configuration not stated)	none (no result: BCR signal inh, DRD3 antagonist)
NC(=S)n1[nH]c(-c2ccc([N+](=O)[O-])cc2)c(N=Nc2ccccc2[N+](=O)[O-])c1=O	D1 antag -51.4
CCOC(=O)C1C(=O)CC(C)(O)C(C(=O)OCC)C1c1ccc(Br)cc1 (configuration not stated)	BCR signal inh inconclusive, D1 antag -30

Screening results: PubChem BioAssay, National Center for Advancing Translational Sciences (NCATS)
